“And” between values parts separate entries of the source, which are not always exact repeats. Equal values may be shown once. Results filed as inconclusive are left out. Some compounds were tested as several samples or in several runs, with calls that do not always agree. The source made the active and inactive calls. The calls were made as follows: active = hit-call score of the fitted dose curve at least 0.9, where 1 is the maximum; inconclusive = response in the unintended direction; inactive = score below 0.9.

Usually AC50 stands for the concentration at which the activity in the assay is half-maximal.

The test is described as follows: TOX21_p53_BLA_p2_viability: Viability Assessment in the Tox21 HCT-116 p53 Agonism Beta-lactamase Assay, Phase 2 (AID 2283591).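 Also: compound exposure lasted 16 h at 37 °C; actives lower the ATP signal meaning cytotoxicity.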 An excerpt: TOX21_p53_BLA_p2 is a cell-based, single-readout assay that uses HCT116, a human intestinal cell line, […] in a 1536-well plate.TOX21_p53_BLA_p2_viability is an assay readout measuring cellular ATP content and detected with CellTiter-Glo Luciferase-coupled ATP quantitation.TOX21_p53_BLA_p2_viability used a type of viability reporter where loss-of-signal activity can be used to understand changes in the cell viability. Furthermore, this assay endpoint can be referred to as a secondary readout, because this assay has produced multiple assay endpoints where this one serves a viability function. To generalize the intended target to other relatable targets, this assay endpoint is annotated to the cell cycle intended target family, where the subfamily is cytotoxicity.
Thawing Method: Place 14 mL of pre-warmed thaw medium into a 15 mL of conical tub. Remove the vial of cells to be thawed from liquid nitrogen and thaw rapidly by placing at 37C in a water bath with gentle agitation for 1-2 minutes. Decontaminate the vial by wiping with 70% ethanol before opening in a biological safety cabinet. Transfer the vial contents drop-wise into 14 mL of thaw medium in a sterile 15-mL conical tub. Centrifuge cells at 900 rpm for 4 minutes and resuspend in thaw medium. Transfer contents to the T75 tissue culture flask containing Thaw Medium and place flask in a humidified 37C/5% CO2 incubator. Switch to growth medium at first passage.Propagation Method: Aspirate medium, rinse once in DPBS, add 0.25% Trypsin/EDTA and swirl to coat the cell evenly. Add an equal volume of Growth Medium to inactivate Trypsin after 2-3 minutes incubation at 37C. Centrifuge cells at 900 rpm for 4 minutes and resuspend in growth medium. Cell should be passage or fed at least twice a week.Assay Protocol: Harvest cells from culture in growth medium and resuspend in assay medium. 2.2 Dispense 4000 cells/5 uL/well into 1536-well black/clear bottom plates using a Multidrop dispenser. After the cells were incubated at 37C for 5 hours, 23 nL of compounds dissolved in DMSO were transferred to the assay plate by a PinTool resulting in a 217-fold dilution. Incubate the plates for 16 hours at 37C, 5% CO2. Add 1 uL of 6X LiveBLAzer FRET B/G (CCF4-AM) Substrate Mixture to each well using a BioRAPTR dispenser and incubate the plates at room temperature for 2 hours. Measure fluorescence intensity at 460 and 530 nm emission and 405 nm excitation by an Envision detector. Data is expressed as the ratio of 460nm/530nm emissions. Add 4 uL of Cell-titer Glo to each well using BioRAPTR and incubate the plates at room temperature for […]. For cell viability readout that measures cytotoxicity, 4 ul/well of CellTiter-Glo reagent was added into the assay plates using a Flying Reagent Dispenser. After 30 min incubation at room temperature, the luminescence intensity in the plates was measured using a ViewLux plate reader.
Regarding `CCOP(=S)(OCC)Oc1ccc2c(C)c(Cl)c(=O)oc2c1`, the call was inactive.
On the same count and under the same terms, then `CON=C(C(=O)OC)c1ccccc1CON=C(C)c1cccc(C(F)(F)F)c1`, with “inactive”; and `COP(=O)(NC(C)=O)SC` (stereo not given), with “inactive”.
Still for that read-out and setting: then `CC1(C(=O)Nc2ccc(O)c(Cl)c2Cl)CCCCC1`, with “inactive”.
Still for that read-out and setting: then `CNC(=O)ON=C(SC)C(=O)N(C)C`, with “inactive”.
For the compound `C[Si](Cn1cncn1)(c1ccc(F)cc1)c1ccc(F)cc1`, the compound was called inactive and the AC50 was 23.1 µM (active).
As to `COP(=O)(OC)C(O)C(Cl)(Cl)Cl` (stereo not given), the result was inactive.
Same read-out and setting: in the case of `CCNc1nc(Cl)nc(NC(C)(C)C#N)n1` it was “inactive”; in that of `CCOC(=O)COc1cc(-c2nn(C)c(OC(F)F)c2Cl)c(F)cc1Cl`, “inactive”; in that of `CCOP(=S)(OCC)Oc1cc(C)nc(C(C)C)n1`, “inactive”.
For the compound `CCOP(=S)(OCC)SCCSCC`, the compound was classed as inactive.
Turning to `CC(C)=CC1C(C(=O)OCN2C(=O)C3=C(CCCC3)C2=O)C1(C)C` (stereo not given), the compound was called inactive.
On the same count and under the same terms, in the case of `CCOP(=S)(OCC)Oc1ccc([N+](=O)[O-])cc1` it was “inactive”; in that of `CCOP(=O)(NC(C)C)Oc1ccc(SC)c(C)c1` (stereo not given), “inactive”; in that of `FC(F)C(F)(F)OCC(Cn1cncn1)c1ccc(Cl)cc1Cl` (stereo not given), “inactive”.
Same read-out and setting: then `CCC(=NOC/C=C/Cl)C1=C(O)CC(C2CCOCC2)CC1=O` (stereo not given), with “inactive”.
Same read-out and setting: then `CCCSP(=O)(OCC)Oc1ccc(Br)cc1Cl` (stereo not given), with “inactive”.
`CC[C@H](C)[C@H]1O[C@]2(C=C[C@@H]1C)C[C@@H]1C[C@@H](C/C=C(\C)[C@@H](O[C@H]3C[C@H](OC)[C@@H](O[C@H]4C[C@H](OC)[C@@H](NC)[C@H](C)O4)[C@H](C)O3)[C@@H](C)/C=C/C=C3\CO[C@@H]4[C@H](O)C(C)=C[C@@H](C(=O)O1)[C@]34O)O2`: the AC50 was 13.5 µM (active).
Turning to `COc1cccc(C(=O)NN(C(=O)c2cc(C)cc(C)c2)C(C)(C)C)c1C`, the outcome was inactive.
The same measure, in the same setting: then `CC(=NC#N)N(C)Cc1ccc(Cl)nc1`, with “inactive”; and `CC(C1CC1)C(O)(Cn1cncn1)c1ccc(Cl)cc1` (stereo not given), with “inactive”; and `CCCCOC(=O)c1ccccc1C(=O)O`, with “inactive”.
In the case of `CCOC(=O)CC(SP(=O)(OC)OC)C(=O)OCC` (stereo not given), the outcome was inactive.
With `N#CSCSC#N`, the AC50 was 54.8 µM (active) and 70.4 µM (active).
With `CCC(CC)Nc1c([N+](=O)[O-])cc(C)c(C)c1[N+](=O)[O-]`, the outcome was inactive.
In the case of `COc1cc(OC)nc(Sc2cccc(Cl)c2C(=O)O)n1`, the compound was classed as inactive.
Same read-out and setting: in the case of `S=C1NCCN1` it was “inactive”.
For the compound `CCCOCC(=Nc1ccc(Cl)cc1C(F)(F)F)n1ccnc1`, the AC50 is 23.7 µM (active).
In the case of `CCCCOC(=O)[C@@H](C)Oc1ccc(Oc2ccc(C#N)cc2F)cc1`, the outcome was inactive.
On the same count and under the same terms, then `CC(COc1ccc(Oc2ccccc2)cc1)Oc1ccccn1` (stereo not given), with “inactive”; and `C#CC(C)(C)NC(=O)c1cc(Cl)cc(Cl)c1`, with “inactive”; and `CCCCSP(=O)(SCCCC)SCCCC`, with “inactive”.
Still for that read-out and setting: then `CCC(=O)Nc1ccc(Cl)c(Cl)c1`, with “inactive”; and `CSC1=N[C@@](C)(c2ccccc2)C(=O)N1Nc1ccccc1`, with “inactive”; and `Nc1nc(N)nc(NC2CC2)n1`, with “inactive”.
Same read-out and setting: then `COc1ccc(C(=CC(=O)N2CCOCC2)c2ccc(Cl)cc2)cc1OC`, with “inactive”; and `CC(C)N(C(=O)SCC(Cl)=C(Cl)Cl)C(C)C`, with “inactive”; and `O=c1ccc(=O)[nH][nH]1`, with “inactive”.
On to `CN(C)NC(=O)CCC(=O)O`, for which the outcome was inactive.

The record behind these values is PubChem BioAssay (EPA / NIEHS).
